High-throughput results as filed in PubChem BioAssay.
nsP2pro primary – Primary qHTS for inhibitors of NSP2Pro chikungunya virus (CHIKV); AID 1964107, 2024; 31,000 compounds, 1.1% hits; FRET peptide cleavage, nsP2pro, fluorescence 1 h; Polyprotein P1234 (Chikungunya virus (strain S27-African prototype)), Q8JUX6; Potency, µM (highest dose often 24.9 µM), usual class: inhibitors; also: nearly all actives have a fitted effect of over 60% in size
Target sequence (Q8JUX6 whole entry, looked up): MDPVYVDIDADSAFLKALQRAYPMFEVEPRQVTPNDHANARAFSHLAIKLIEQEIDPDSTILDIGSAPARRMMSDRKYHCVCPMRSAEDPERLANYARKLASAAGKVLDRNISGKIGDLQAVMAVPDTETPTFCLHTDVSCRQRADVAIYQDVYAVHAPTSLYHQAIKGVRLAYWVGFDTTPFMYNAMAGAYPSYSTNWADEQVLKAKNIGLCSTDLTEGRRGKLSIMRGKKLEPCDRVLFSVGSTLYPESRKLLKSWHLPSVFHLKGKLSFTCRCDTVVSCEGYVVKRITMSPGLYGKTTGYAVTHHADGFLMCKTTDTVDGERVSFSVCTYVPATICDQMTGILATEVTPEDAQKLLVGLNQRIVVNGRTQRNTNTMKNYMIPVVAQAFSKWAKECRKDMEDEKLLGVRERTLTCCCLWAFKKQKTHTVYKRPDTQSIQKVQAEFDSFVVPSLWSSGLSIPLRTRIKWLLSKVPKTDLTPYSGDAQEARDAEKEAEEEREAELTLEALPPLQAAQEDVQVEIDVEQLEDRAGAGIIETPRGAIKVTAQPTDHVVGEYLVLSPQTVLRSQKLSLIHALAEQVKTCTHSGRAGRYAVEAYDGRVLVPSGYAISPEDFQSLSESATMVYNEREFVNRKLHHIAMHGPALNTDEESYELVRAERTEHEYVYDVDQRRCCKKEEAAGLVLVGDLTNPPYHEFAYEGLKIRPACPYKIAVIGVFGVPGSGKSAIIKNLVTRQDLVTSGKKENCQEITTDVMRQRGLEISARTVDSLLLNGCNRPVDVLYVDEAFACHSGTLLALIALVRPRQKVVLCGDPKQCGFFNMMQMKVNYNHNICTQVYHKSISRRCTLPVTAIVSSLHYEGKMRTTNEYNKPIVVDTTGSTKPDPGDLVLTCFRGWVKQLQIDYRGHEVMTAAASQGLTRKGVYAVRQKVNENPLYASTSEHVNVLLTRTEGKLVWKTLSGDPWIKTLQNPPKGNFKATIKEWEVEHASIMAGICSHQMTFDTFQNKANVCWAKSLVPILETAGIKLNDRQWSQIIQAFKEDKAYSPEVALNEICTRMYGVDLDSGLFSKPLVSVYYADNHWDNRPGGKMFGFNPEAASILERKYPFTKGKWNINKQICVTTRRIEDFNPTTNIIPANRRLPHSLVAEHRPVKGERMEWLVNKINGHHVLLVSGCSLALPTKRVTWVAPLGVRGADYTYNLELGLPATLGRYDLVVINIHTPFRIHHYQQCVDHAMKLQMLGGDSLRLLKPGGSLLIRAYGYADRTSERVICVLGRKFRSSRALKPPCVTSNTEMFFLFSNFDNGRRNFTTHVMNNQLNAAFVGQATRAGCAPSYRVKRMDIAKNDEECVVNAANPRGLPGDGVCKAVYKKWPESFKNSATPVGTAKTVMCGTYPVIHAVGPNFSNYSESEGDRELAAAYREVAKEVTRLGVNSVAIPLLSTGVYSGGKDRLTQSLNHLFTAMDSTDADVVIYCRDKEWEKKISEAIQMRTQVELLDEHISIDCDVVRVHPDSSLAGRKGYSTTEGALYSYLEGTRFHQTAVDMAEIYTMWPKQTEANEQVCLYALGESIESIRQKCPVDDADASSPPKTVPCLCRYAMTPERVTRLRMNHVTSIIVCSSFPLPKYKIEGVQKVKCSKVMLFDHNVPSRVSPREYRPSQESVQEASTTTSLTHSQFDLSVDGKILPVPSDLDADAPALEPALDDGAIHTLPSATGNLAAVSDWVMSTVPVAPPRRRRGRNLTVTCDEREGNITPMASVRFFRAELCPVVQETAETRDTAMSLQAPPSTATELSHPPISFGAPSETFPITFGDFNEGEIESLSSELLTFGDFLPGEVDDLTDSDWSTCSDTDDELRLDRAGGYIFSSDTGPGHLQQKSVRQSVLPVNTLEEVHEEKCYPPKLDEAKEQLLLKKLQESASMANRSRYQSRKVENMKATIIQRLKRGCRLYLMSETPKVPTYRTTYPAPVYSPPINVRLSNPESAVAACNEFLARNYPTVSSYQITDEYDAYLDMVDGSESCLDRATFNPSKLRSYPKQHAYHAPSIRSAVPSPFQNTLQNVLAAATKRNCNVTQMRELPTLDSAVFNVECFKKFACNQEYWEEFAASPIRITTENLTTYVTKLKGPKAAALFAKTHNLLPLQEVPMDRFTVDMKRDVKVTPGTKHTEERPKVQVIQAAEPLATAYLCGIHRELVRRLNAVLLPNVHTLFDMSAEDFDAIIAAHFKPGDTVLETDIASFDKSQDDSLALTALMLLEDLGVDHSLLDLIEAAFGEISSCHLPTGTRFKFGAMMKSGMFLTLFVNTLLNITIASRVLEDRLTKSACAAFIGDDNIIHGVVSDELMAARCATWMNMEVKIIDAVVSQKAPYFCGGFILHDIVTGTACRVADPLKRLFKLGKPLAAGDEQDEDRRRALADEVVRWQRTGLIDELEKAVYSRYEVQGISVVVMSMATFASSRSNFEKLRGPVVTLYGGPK
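Recombinant nsP2pro (150 nM) was preincubated with compound 15 min at room temperature in 10 mM Tris-HCl pH 8.0, 0.01% Tween 20. Peptide 2 FRET substrate (2.5 uM) was then added and fluorescence read after 1 h. Seven-point series, up to 25 uM.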
nsP2 cell sec – Secondary cell base assay for inhibitors of NSP2Pro Chikungunya virus (CHIKV); shares compounds with nsP2pro primary; cell-based CHIKV nsP2 protease reporter assay; Potency, µM (titrated, usually from 51.1 µM), most hits filed as inhibitors; 450 compounds, 10% hits; AID 1964100, 2024; also: nearly all actives have a fitted effect of over 70% in size
NSP2 full ctr – Selectivity profile for inhibitors of NSP2Pro chikungunya virus (CHIKV): Full length NSP2 enzyme counterscreen (CHIKV-NSP2); shares compounds with nsP2pro primary; Full-length CHIKV NSP2 protease enzymatic counterscreen; Potency, µM (highest dose often 50.7 µM), usual class: inhibitors; 410 compounds, 39% hits; AID 1964101, 2024; also: nearly all actives have a fitted effect of over 65% in size
Furin counter – Selectivity profile for inhibitors of NSP2Pro chikungunya virus (CHIKV): Human furin counterscreen; 410 compounds, 6% hits; Potency, µM (doses to about 50.6 µM), hits mostly inhibitors; Recombinant human furin enzymatic counterscreen, fluorogenic substrate; shares compounds with nsP2pro primary
NS23 peptide cs – Selectivity profile for inhibitors of NSP2Pro chikungunya virus (CHIKV): Endogenous NS2/3 peptide Counterscreen; shares compounds with nsP2pro primary; Purified CHIKV nsP2 protease, endogenous NS2/3 peptide cleavage; Potency, µM (top dose mostly 51 µM), actives largely listed as inhibitors; 410 compounds, 34% hits; AID 1964103, 2024; also: nearly all actives have a fitted effect of over 55% in size
Papain counter – Selectivity profile for inhibitors of NSP2Pro chikungunya virus (CHIKV): Papain Counterscreen; 410 compounds, 5% hits; Potency, µM (top dose mostly 51 µM), usual class: inhibitors; purified papain protease activity, enzymatic inhibition; shares compounds with nsP2pro primary; AID 1964104, 2024
nsP2pro conf qHTS – Confirmatory qHTS for inhibitors of NSP2Pro chikungunya virus (CHIKV). shares compounds with nsP2pro primary. CHIKV nsP2 protease enzymatic activity, qHTS. Potency, µM (highest dose often 25.5 µM), hits mostly inhibitors. 410 compounds, 43% hits; also: nearly all actives have a fitted effect of over 75% in size
HCV NS3 4A cs – Selectivity profile for inhibitors of NSP2Pro chikungunya virus (CHIKV): NS34A-HCV Counterscreen; Potency, µM (doses to about 50.9 µM), hits mostly inhibitors; HCV NS3/4A protease biochemical counterscreen; 410 compounds, 20% hits; AID 1964106, 2024; shares compounds with nsP2pro primary; also: nearly all actives have a fitted effect of over 55% in size
Numbers stand for hits; . = inactive; ? = inconclusive. The entries come from a sample that favours hits as a whole. Calls follow the shape of the full dose curve.

SMILES	nsP2pro primary	others
CCOc1ccc2c(n1)CCN(C(=O)C1(c3ccccc3)CC1)C2	.
C[S+](=O)([O-])N1CC2(CCCN2CC2CC2)Cc2ccccc21 (centres undefined)	.
Cc1ccc(-c2cc3n(n2)CCCN(C(=O)CCc2cc(Cl)no2)C3)o1	8.9µM	nsP2 cell sec=.;NSP2 full ctr=.;Furin counter=.;NS23 peptide cs=?;Papain counter=.;nsP2pro conf qHTS=?;HCV NS3 4A cs=.
CCN1C(=O)CCc2cc(NC(=O)c3ccn(CC)n3)ccc21	.
O=C(NCc1ccc(F)cc1)c1ccc2nnc(CC3CC3)n2c1	.
COc1ccc(NC(=O)c2ccc3nc(CCc4ccccc4)oc3c2)cc1	.
Cc1cc(-c2nnc3n2CCCCC3)c(C)n1-c1ccncc1	.
CS(=O)(=O)c1ncc(Cl)c(C(=O)N2CCN(c3cccc(Cl)c3)CC2)n1	1.58µM	nsP2 cell sec=1.46µM;NSP2 full ctr=5.8µM;Furin counter=.;NS23 peptide cs=8.19µM;Papain counter=.;nsP2pro conf qHTS=4.49µM;HCV NS3 4A cs=.
Oc1ccc(NCc2ccccc2OCc2ccccc2)cc1	3µM	nsP2 cell sec=12µM;NSP2 full ctr=?;Furin counter=.;NS23 peptide cs=18µM;Papain counter=.;nsP2pro conf qHTS=?;HCV NS3 4A cs=21µM
O=C(Cc1ccccc1Cl)NC1CCN(c2cc(-c3cccs3)[nH]n2)C1 (centres undefined)	.
O=C(COc1ccccc1CNc1ccccc1)Nc1ccc(F)cc1	.
O=C(c1cccc([N+](=O)[O-])c1)N1c2ncnn2C2(CCCCC2)[C@@H]2CCCC[C@@H]21	.
Cc1cc(Nc2ncnc3ccc(-c4ccc(CNCCS(C)(=O)=O)o4)cc23)ccc1Oc1ccn2ncnc2c1	1.2µM	nsP2 cell sec=.;NSP2 full ctr=4.1µM;Furin counter=.;NS23 peptide cs=?;Papain counter=?;nsP2pro conf qHTS=4.5µM;HCV NS3 4A cs=?
NC(=O)C1CCN(c2nc(-c3cccc(C(F)(F)F)c3)cs2)CC1	.
CN(CCc1ccccn1)[C@H]1[C@@H]2OC[C@@H](O2)[C@@H](NC(=O)Nc2cccc(C(F)(F)F)c2)[C@@H]1O	.
CC(=O)Nc1sc2c(c1-c1ccc(Cl)cc1)CCNC2	.
O=[N+]([O-])c1ccc(S(=O)(=O)Nc2cnc3ccccc3c2)cc1	6.3µM	nsP2 cell sec=.;NSP2 full ctr=.;Furin counter=.;NS23 peptide cs=.;Papain counter=.;nsP2pro conf qHTS=.;HCV NS3 4A cs=.
CCCCOc1ccc(C(=O)Nc2ccc3c(c2)CCCN3C(=O)c2cccs2)cc1	.
Cc1cccc(-c2noc(CCCC(=O)NCc3ccco3)n2)c1	.
COc1ccc(-c2ccc3nc(-c4ccc(C)c(F)c4)oc3c2)c(OC)c1OC	.
CO[C@@H](Cc1ccc(OCCc2nc(-c3ccccc3)oc2C)c2ccsc12)C(=O)O	9.9µM	nsP2 cell sec=.;NSP2 full ctr=.;Furin counter=.;NS23 peptide cs=.;Papain counter=?;nsP2pro conf qHTS=?;HCV NS3 4A cs=.
CC(=O)NCc1nnc2n1C(C(=O)NC1CCCCCC1)CC2 (centres undefined)	.
O=C(Nc1cccnc1)c1cc(-c2ccnc(F)c2)ccc1OCc1ccccc1	.
O=C(Cc1ccccc1)Nc1nnc(CCSCCc2nnc(NC(=O)Cc3ccccc3)s2)s1	.
Cn1c(CN2CCOCC2)nnc1C1CCCN(C(=O)c2cc[nH]c2)C1 (centres undefined)	.
SMILES	nsP2pro primary	others
Cc1ccc(Nc2ncc(C(=O)N3CCN(c4cccc(Cl)c4)CC3)c3ccccc23)cc1Cl	.
N#Cc1ccc(N2C[C@@H]3OCC(=O)N(CC4CCCCC4)[C@@H]3C2)nc1	.
O=C(c1cnccn1)N1C[C@@H]2OCC(=O)N(CC3CCCCC3)[C@@H]2C1	.
CN(CC1CCN(CCc2ccc(Cl)cc2)CC1)C(=O)c1ccccc1C#N	.
O=S(=O)(Nc1cc(Cl)c(Oc2cnc3ccccc3c2)c(Cl)c1)c1ccc(Cl)cc1Cl	.
Nc1ccccc1	.
Cc1nc([C@](C)(O)CO)sc1-c1cnc(N)c(O[C@H](C)c2cc(F)ccc2-n2nccn2)c1	7.9µM	nsP2 cell sec=.;NSP2 full ctr=.;Furin counter=.;NS23 peptide cs=.;Papain counter=.;nsP2pro conf qHTS=.;HCV NS3 4A cs=.
CC1(C)SCCN(S(=O)(=O)c2ccc(OCC#CCO)cc2)[C@H]1C(=O)NO	?	nsP2 cell sec=.;NSP2 full ctr=?;Furin counter=.;NS23 peptide cs=.;Papain counter=.;nsP2pro conf qHTS=?;HCV NS3 4A cs=.
O=C(CCSCc1ccccc1)N1C[C@@H](CN2CCOCC2)[C@@H](CO)C1	.
COc1ccc(CC(=O)Nc2sc3c(c2C(=O)Nc2ccccc2)CCCCC3)cc1	.
Cc1nccn1CC1CCc2c(c3ccccc3n2C)C1=O (centres undefined)	.
c1ccc(N2CCCC(c3nccn3Cc3ccncc3)C2)nc1 (centres undefined)	.
CS(=O)(=O)N1CCCOCCNC(=O)[C@@H]2CCC[C@@H]21	.
CC(C)(C)OC(=O)N1CCC(c2c(C(=O)NCCc3ccccc3)cnn2-c2ccc(F)cc2F)CC1	.
O=C1CCCC2=C1C(c1ncccc1C(F)(F)F)N=C(Nc1nc3ccccc3o1)N2 (centres undefined)	.
COC(=O)Nc1ccc(-c2nc(N3CCOCC3)c3cnn(C4CCN(Cc5cccnc5)CC4)c3n2)cc1	.
CC(C)n1c(=O)c(C(=O)NC2CC3CCC(C2)N3C[C@@H](O)CN(C)S(C)(=O)=O)cc2ccccc21 (some centres undefined)	.
C=C(CO)C(=O)O[C@H]1CC(=C)[C@@H]2C[C@H](O)C(=C)[C@@H]2[C@H]2OC(=O)C(=C)[C@@H]21	.
